Assay [1] has as its system HIV-1 integrase (multimerization). Put plainly: stimulation of HIV-1 integrase oligomerization – biochemical, TR-FRET, counter-screen for LEDGF/p75 integration inhibitor project (AID 1053131; in the data active = activation above about 8.9%). The following applies: TR-FRET HIV-1 integrase multimerization, at 7.7 µM, stronger effect = higher value.
Assay [2] in a line: compounds disturbing TR-FRET signal readout – biochemical, HIV-1 IN multimerization, artefact control for LEDGF/p75-dependent integration inhibitor project, confirmation (AID 1053135;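 active = inhibition above the mean over all tested compounds plus 3 SD, which no compound reached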;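 also: 0% = integrase with antibodies and DMSO and 100% = antibodies without integrase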). The following applies: TR-FRET optical interference counterscreen, at 7.7 µM, stronger effect = higher value.
The test system of assay [3] is HIV-1 integrase / human LEDGF/p75 complex. Nature of the assay: blockers of LEDGF/p75-dependent integrase activity – biochemical, TR-FRET, confirmation (AID 1053136; in the data active = inhibition above about 14%). The following applies: TR-FRET LEDGF/p75-dependent HIV-1 integration, at 3.7 µM, stronger effect = higher value. (TR-FRET usually uses a lanthanide donor and a delayed reading to cut background.)
Assay [4] has as its target Protein phosphatase methylesterase 1 (Homo sapiens) (UniProt Q9Y570). Put plainly: human PME-1 methylesterase inhibition confirmation – biochemical, fluorescence polarization, FP-Rh probe, triplicate (AID 2171).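 Also: 0% = enzyme with DMSO and 100% = wells lacking PME-1.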 The following applies: recombinant PME-1, FP-Rh probe fluorescence polarization; at 5.9 µM; stronger effect = higher value. A general note: Fluorescence polarisation rises when a labelled molecule tumbles more slowly, as on binding a larger partner.

For assay [5], the target named is Peroxisome proliferator-activated receptor gamma (Homo sapiens) (UniProt P37231). Put plainly: retested PPARg-SRC-2 recruitment enhancers – biochemical, HTS, confirmation (AID 1297; in the data active = activation above about 22%;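 also: 0% = vehicle alone and 100% = reference agonist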). Particulars: biochemical SRC-2 recruitment by PPARgamma; at 8 µM; stronger effect = higher value.
Assay [6] has the same target. Put plainly: retest of SRC-1 recruitment enhancers for PPARgamma – biochemical, confirmation (AID 1300; in the data active = activation above about 20%;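 also: 0% = vehicle wells and 100% = reference agonist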). The following applies: PPARgamma–SRC-1 coactivator recruitment biochemical assay; at 8 µM; stronger effect = higher value.
For assay [7], the target named is Peroxisome proliferator-activated receptor gamma (Homo sapiens) + Nuclear receptor coactivator 3 (Homo sapiens) (UniProt P37231+Q9Y6Q9). Put plainly: agonists promoting SRC-3 binding to PPARgamma – biochemical, confirmation (AID 1301; in the data active = activation above about 24%;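 also: 0% = vehicle wells and 100% = reference agonist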). The following applies: biochemical PPARgamma-SRC-3 coactivator recruitment, agonist mode; at 8 µM; stronger effect = higher value.
The target in assay [8] is (Lyso)-N-acylphosphatidylethanolamine lipase (Mus musculus) (UniProt Q8VD66). Nature of the assay: mouse ABHD4 hydrolase blockers, triplicate – biochemical, fluorescence polarization, confirmation (AID 720658;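 active = mean inhibition across replicates above the hit cutoff set in the primary screen, cut at about 30% in these data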;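 also: 0% = wild-type ABHD4 with DMSO and 100% = catalytically dead S159A mutant with DMSO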). The following applies: purified mABHD4, FP-Rh probe fluorescence polarization; at 8.92 µM; stronger effect = higher value.
In assay [9] the target is Bcl-2-like protein 1 (Homo sapiens) (UniProt Q07817). Nature of the assay: Bcl-xL BH3-peptide displacement, hit confirmation – biochemical, fluorescence polarization, counter-screen for MCL1 inhibitor project (AID 2166;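 active = inhibition above a cutoff equal to the mean inhibition of all tested compounds plus 3 SD, cut at about 30% in these data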). Particulars: GST-Bcl-xL / FITC-Bim BH3 peptide FP binding; at 10.9 µM; stronger effect = higher value.
Assay [10] concerns the target Glutathione S-transferase omega-1 (Homo sapiens) (UniProt P78417). Put plainly: recombinant GSTO1 blockers, retest – biochemical, fluorescence polarization, triplicate, counter-screen for RBBP9 inhibitor project, confirmation (AID 2176;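 active = inhibition above the primary screen's cutoff, its mean inhibition plus 3 SD, cut at about 35% in these data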;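 also: loss of polarization as inhibitors block binding of rhodamine sulfonate ester activity probe; 0% = GSTO1 with DMSO and 100% = wells lacking GSTO1 enzyme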). Particulars: recombinant GSTO1, probe fluorescence polarization; at 5.96 µM; stronger effect = higher value.
Assay [11] has as its target Protein-arginine deiminase type-4 (Homo sapiens) (UniProt Q9UM07). Nature of the assay: protein arginine deiminase 4 blockade, retest – biochemical, fluorescence polarization, confirmation (AID 488796;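 active = mean inhibition across replicates above the hit cutoff set by the earlier primary screen, cut at about 15% in these data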;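 also: inhibitors block active-site labeling by the probe so polarization falls; 0% = PAD4 with probe and DMSO and 100% = probe without PAD4 enzyme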). Particulars: recombinant PAD4, RCA probe fluorescence polarization; at 6.36 µM; stronger effect = higher value.
Assay [12] addresses Platelet-activating factor acetylhydrolase IB subunit alpha1 (Homo sapiens) (UniProt Q15102). Nature of the assay: inhibition of PAF acetylhydrolase 1B subunit 3 – biochemical, fluorescence polarization, human, confirmation (AID 493032;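 active = average inhibition over triplicate runs above the hit cutoff set in the earlier primary screen, cut at about 25% in these data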;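 also: 0% = enzyme with DMSO and 100% = wells lacking PAFAH1B3 protein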). Particulars: recombinant PAFAH1B3, FP-Rh activity-based probe, at 3.39 µM, stronger effect = higher value.
Assay [13] has as its system TLR4-MyD88 interaction (human), BLA complementation. Put plainly: disruptors of TLR4 binding to MyD88 – cell-based, HeLa CL3-4, BLA complementation, FRET ratio, confirmation (AID 941;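 active = mean inhibition across three repeat runs above about 25% carried over from the earlier screen, limit read from the data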;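 also: plate controls were DMSO only for no effect and clavulanic acid blocking BLA at full dose for full effect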). The following applies: CCF4 FRET ratio, at 8.4 µM, stronger effect = higher value.
A short description of assay [14]: BLA reporter interference in HeLa cells – cell-based, full-length BLA, CCF4 FRET ratio, artefact control for TLR4-MyD88 binding inhibitor project, confirmation (AID 1237;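 active = mean inhibition over three repeats above about 26% taken from the earlier screen, limit read from the data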;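 also: HeLa cells stably expressing beta-lactamase reporter as counterscreen for TLR4-MyD88 inhibitors; 0% = DMSO and 100% = clavulanic acid full inhibition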). The following applies: at 8.4 µM, stronger effect = higher value.
Assay [15] concerns the target Induced myeloid leukemia cell differentiation protein Mcl-1 (Homo sapiens) (UniProt Q07820). Nature of the assay: MCL1-BIM peptide interaction disruptors – biochemical, fluorescence polarization, triplicate, confirmation (AID 2168;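 active = inhibition above the average of all tested compounds plus 3 SD, cut at about 40% in these data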;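 also: 0% = DMSO wells and 100% = unlabeled Bim-BH3 control peptide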). The following applies: GST-MCL1 / FITC-Bim-BH3 fluorescence polarization; at 10.9 µM; stronger effect = higher value.
Assay [16] has as its target Platelet-activating factor acetylhydrolase (Homo sapiens) (UniProt Q13093). Nature of the assay: inhibition of plasma PAF acetylhydrolase – biochemical, fluorescence polarization, human, confirmation (AID 463230;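 active = mean inhibition of the triplicate above the hit cutoff set for the earlier primary screen, cut at about 25% in these data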;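 also: 0% = enzyme with DMSO and 100% = wells lacking pPAFAH enzyme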). Particulars: recombinant pPAFAH, FP-Rh probe fluorescence polarization; at 3.39 µM; stronger effect = higher value.

Values without a mark were called inactive. Some of the results follow. Calls of active or inactive are those of the source.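 The calls were made as follows, unless noted: active = inhibition above the hit cutoff set in the earlier primary screen (cut at about 27% in these data); inactive = the rest.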

Chain of Protein phosphatase methylesterase 1 (Homo sapiens) (Q9Y570 whole entry, looked up): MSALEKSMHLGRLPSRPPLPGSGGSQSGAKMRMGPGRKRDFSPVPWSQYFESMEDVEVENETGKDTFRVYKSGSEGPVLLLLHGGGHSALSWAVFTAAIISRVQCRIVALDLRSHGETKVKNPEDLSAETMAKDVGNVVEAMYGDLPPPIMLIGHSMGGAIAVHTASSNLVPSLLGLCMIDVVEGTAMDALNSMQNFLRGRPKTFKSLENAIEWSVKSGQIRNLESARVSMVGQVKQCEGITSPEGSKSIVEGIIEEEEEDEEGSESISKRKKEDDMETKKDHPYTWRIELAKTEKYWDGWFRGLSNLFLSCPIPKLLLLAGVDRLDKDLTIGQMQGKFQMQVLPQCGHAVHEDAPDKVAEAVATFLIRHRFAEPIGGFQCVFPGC
Chain of Peroxisome proliferator-activated receptor gamma (Homo sapiens) (P37231 whole entry, looked up): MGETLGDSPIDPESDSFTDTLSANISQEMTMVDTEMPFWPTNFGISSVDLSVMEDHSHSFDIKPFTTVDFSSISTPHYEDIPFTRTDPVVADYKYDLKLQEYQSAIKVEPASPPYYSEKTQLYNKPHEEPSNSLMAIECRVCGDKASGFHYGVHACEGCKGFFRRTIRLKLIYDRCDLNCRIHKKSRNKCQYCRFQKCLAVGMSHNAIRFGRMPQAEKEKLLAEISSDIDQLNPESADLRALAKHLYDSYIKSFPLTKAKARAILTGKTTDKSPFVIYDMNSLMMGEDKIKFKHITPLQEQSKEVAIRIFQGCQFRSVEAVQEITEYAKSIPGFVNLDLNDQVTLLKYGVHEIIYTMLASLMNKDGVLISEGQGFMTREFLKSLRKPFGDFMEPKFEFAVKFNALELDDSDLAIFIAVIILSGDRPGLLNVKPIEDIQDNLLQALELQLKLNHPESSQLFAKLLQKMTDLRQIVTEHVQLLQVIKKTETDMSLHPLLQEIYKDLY
Chain of Bcl-2-like protein 1 (Homo sapiens) (Q07817 whole entry, looked up): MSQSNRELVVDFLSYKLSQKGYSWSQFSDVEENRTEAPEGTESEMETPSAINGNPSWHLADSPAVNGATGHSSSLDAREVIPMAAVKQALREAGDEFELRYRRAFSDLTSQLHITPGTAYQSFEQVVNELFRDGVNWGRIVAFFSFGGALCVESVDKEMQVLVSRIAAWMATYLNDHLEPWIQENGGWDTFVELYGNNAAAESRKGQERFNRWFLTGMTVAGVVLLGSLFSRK
Chain of Peroxisome proliferator-activated receptor gamma (Homo sapiens) + Nuclear receptor coactivator 3 (Homo sapiens) (P37231 whole entry, looked up): as the sequence (P37231 whole entry, looked up) above
Chain of Peroxisome proliferator-activated receptor gamma (Homo sapiens) + Nuclear receptor coactivator 3 (Homo sapiens) (Q9Y6Q9 whole entry, looked up): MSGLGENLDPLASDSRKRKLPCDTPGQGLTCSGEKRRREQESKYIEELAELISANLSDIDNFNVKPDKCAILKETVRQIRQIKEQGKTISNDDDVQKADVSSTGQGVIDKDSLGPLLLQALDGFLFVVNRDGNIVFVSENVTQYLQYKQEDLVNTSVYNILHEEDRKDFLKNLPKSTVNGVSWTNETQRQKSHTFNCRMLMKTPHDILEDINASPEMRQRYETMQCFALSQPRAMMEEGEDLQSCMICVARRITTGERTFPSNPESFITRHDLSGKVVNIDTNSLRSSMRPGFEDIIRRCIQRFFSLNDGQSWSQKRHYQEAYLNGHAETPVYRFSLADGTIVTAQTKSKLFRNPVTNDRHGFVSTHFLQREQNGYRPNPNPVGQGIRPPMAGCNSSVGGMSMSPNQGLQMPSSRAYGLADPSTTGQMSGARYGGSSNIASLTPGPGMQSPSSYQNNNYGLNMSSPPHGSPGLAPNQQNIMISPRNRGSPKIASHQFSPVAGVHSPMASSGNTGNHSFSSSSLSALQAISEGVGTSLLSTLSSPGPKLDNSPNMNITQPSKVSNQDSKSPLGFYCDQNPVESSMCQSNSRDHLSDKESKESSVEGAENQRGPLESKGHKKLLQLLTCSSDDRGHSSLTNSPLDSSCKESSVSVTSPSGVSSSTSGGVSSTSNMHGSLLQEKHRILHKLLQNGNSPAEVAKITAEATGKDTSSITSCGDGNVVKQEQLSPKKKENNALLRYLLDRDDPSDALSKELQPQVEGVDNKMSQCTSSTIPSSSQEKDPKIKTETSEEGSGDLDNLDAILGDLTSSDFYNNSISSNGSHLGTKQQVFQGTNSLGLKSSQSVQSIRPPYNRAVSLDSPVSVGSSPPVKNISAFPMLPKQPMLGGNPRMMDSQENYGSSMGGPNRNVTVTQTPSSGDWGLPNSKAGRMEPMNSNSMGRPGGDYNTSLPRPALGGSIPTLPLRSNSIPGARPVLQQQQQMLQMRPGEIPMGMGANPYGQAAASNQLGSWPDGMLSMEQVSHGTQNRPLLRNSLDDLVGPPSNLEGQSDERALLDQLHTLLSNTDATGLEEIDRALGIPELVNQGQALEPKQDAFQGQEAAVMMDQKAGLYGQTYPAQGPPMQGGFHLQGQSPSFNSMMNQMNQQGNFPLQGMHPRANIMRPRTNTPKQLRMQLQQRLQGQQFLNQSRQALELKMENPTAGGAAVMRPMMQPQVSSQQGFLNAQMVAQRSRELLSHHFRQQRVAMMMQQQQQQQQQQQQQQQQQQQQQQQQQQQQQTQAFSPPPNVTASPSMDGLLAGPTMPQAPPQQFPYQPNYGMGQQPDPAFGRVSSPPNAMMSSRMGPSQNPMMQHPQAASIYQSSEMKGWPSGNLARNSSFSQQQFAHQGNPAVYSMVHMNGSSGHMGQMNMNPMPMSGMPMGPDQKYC
Chain of (Lyso)-N-acylphosphatidylethanolamine lipase (Mus musculus) (Q8VD66 whole entry, looked up): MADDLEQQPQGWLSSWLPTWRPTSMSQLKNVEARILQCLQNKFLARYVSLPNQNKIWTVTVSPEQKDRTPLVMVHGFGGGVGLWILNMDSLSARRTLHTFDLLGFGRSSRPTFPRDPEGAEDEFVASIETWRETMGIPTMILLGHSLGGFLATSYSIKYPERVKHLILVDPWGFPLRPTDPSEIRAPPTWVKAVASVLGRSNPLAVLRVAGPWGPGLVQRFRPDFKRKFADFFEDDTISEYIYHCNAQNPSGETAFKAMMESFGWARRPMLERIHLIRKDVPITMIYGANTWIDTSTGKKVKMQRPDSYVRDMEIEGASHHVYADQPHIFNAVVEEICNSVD
Chain of Platelet-activating factor acetylhydrolase IB subunit alpha1 (Homo sapiens) (Q15102 whole entry, looked up): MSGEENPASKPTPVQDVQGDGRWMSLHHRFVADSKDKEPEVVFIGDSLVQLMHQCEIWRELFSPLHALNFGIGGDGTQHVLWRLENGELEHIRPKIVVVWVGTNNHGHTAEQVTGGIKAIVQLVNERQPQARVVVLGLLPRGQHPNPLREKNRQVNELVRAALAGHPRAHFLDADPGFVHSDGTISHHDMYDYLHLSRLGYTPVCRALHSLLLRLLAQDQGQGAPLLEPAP
Chain of Platelet-activating factor acetylhydrolase (Homo sapiens) (Q13093 whole entry, looked up): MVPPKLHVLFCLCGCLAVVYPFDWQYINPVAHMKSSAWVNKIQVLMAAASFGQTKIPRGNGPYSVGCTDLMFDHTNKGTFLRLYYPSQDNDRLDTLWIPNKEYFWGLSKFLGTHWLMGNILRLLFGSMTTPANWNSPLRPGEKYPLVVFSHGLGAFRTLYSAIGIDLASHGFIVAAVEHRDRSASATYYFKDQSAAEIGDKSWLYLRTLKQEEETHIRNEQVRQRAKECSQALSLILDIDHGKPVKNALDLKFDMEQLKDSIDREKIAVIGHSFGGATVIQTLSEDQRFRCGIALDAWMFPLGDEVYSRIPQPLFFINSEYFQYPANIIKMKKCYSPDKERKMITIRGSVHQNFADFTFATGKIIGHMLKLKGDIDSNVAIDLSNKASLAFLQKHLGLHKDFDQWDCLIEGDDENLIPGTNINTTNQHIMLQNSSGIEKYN
Chain of Glutathione S-transferase omega-1 (Homo sapiens) (P78417 whole entry, looked up): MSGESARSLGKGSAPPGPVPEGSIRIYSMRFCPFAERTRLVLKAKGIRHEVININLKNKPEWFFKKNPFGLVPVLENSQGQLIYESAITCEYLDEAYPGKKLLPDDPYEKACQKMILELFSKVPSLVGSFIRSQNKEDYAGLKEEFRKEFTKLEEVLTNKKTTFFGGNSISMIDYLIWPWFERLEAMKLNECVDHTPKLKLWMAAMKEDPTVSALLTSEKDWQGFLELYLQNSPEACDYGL
Chain of Induced myeloid leukemia cell differentiation protein Mcl-1 (Homo sapiens) (Q07820 whole entry, looked up): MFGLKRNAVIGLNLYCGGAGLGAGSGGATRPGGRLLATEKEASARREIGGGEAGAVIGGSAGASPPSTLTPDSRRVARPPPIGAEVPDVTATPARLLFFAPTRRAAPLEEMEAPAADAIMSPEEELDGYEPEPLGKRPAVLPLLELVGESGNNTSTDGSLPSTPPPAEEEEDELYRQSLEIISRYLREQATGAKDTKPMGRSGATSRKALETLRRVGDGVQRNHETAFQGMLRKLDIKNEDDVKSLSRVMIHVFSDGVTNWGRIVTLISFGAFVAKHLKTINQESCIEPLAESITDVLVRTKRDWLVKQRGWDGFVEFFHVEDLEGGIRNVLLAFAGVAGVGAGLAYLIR

In the case of `Cc1c(C(=O)O)cccc1-n1c(C)cc(/C=C2\C(=O)NC(=O)N(c3ccc4c(c3)OCO4)C2=O)c1C`, in [1], the activation is 0.15%. Further, the inhibition was -0.77% in assay [2] and 22.9% (active) in assay [3].

As to `O=[N+]([O-])c1ccc(NCc2ccccc2)c2nonc12`, the inhibition in assay [4] was 50.5% (active). On the same count and under the same terms, for `O=C(CF)NC(Nc1cccc2cccnc12)C(Cl)(Cl)Cl` (stereo unspecified) the value was 53% (active). As for `N#Cc1ccccc1Cn1cc(C(=O)C2CC2)c2ccccc21`, in [4], the inhibition is 66.3% (active). As for `COc1cc(-n2c(=S)[nH]c3ccc(C)cc3c2=O)c(Cl)cc1Cl`, the results for the activation in assay [5], in assay [6] and in assay [7] were 24.6% (active), 12.2% and 12.4%, respectively. Further, the inhibition in [8] was 37.6% (active). In the case of `COc1cccc(N2C(=O)NC(=O)/C(=C\c3cn(C)c4ccccc34)C2=O)c1`, in [9], the inhibition was 189% (active). As to `CC(=O)c1ccc2c(c1)C1C(Cl)C(Sc3ccccc3[N+](=O)[O-])CC1C(c1ccccc1)N2` (stereo unspecified), the inhibition in assay [4] was 23.8%.

Consider `CCC(=O)c1cn(Cc2ccccc2C#N)c2ccccc12`, for which the inhibition in assay [4] was 19.9%.

Turning to `O=c1c2ccccc2nc(/C=C/c2ccc(O)c(O)c2)n1-c1ccccc1`, in [4], the inhibition is -7.92%.

Consider `CCOC(=O)c1c(N)n(Cc2ccccc2)c2nc3ccccc3nc12`, for which the inhibition is 13.8% in assay [10]; -4.66% in assay [11]; 8.51% in assay [12]; 2.59% in [2]; -1.64% in assay [3]. The activation in assay [1] is -0.51%. For `CCN(CC)S(=O)(=O)c1cc(NC(=O)C(C)N2CC=C(c3ccccc3)CC2)ccc1C` (stereo unspecified), the inhibition in [4] is 43.7% (active). For `O=C1NC(=O)N(Cc2ccco2)C(=O)/C1=C\c1ccc(-c2ccc(F)cc2)o1`, the activation in assay [1] is 1.86%. In addition, the inhibition in assay [2] is -6.88%; in assay [3], 11.9%.

Take `C[n+]1c2ccccc2nc2ccc(NCCO)cc21`: the inhibition in assay [4] was 35% (active). On to `COc1ccc(CN2CCN(c3ccccc3F)CC2)c(OC)c1`, for which the inhibition was -8.64% in assay [13] and 4.55% in assay [14]. Consider `CSC1=NP(=S)(SC)N(C)c2nc3n(c21)CCC3` (stereo unspecified), for which the activation in assay [5] was 51.6% (active); in assay [6], 33.3% (active); in assay [7] it was 35.7% (active). For `COc1ccc(N2C(=O)/C(=C/c3ccco3)C(=O)NC2=S)cc1`, the results for the inhibition in [9], in assay [15] and in assay [16] were 50.7% (active), 55.3% (active) and 17.3%, respectively. On to `Oc1ccc(/C=N/NP(=S)(c2ccccc2)c2ccccc2)c(O)c1O`, for which the inhibition in [4] was -8.43%. The same measure, in the same setting: the value for `COc1cccc(OC)c1C1=NCC(=O)Nc2c1oc1ccc(Br)cc21` was 52.8% (active); that for `O=P(Oc1ccccc1)(Oc1ccccc1)C(O)c1ccc(Cl)cc1` (stereo unspecified) was 59.3% (active).

Usually inhibition stands for the drop in the measured response relative to a control, in per cent.

The record behind these values is PubChem BioAssay.
